In PubChem BioAssay (NCI):
Values joined by “and” are separate entries in the source; they are usually repeats but may differ in a detail not shown here. Equal values may be shown once. Compounds without any hit were thinned out: in the full panel of roughly 79,000, 15% have a hit. Active and inactive are the calls of the source. Cut-off read from the data, not from the text of the source: active = growth inhibition above about 70%; inactive = the rest.

How the values were obtained:
[1] = NCI Yeast Anticancer Drug Screen. Data for the rad50 strain (AID 155);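 note: 0% = growth of vehicle-only cultures of the same strain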; settings: S. cerevisiae rad50 strain growth inhibition, stronger effect = higher value; at 50.0 µM unless noted
How it was run: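 Readout: growth inhibition relative to vehicle-treated cultures. Compound exposure was carried out in a genetically defined yeast strain deficient in DNA damage repair.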

[2] = NCI Yeast Anticancer Drug Screen. Data for the mec2-1 strain (AID 157); settings: S. cerevisiae mec2-1 strain, stronger effect = higher value; at 50.0 µM unless noted
How it was run: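 Growth inhibition is read against vehicle-treated controls after compound exposure of the mec2-1 yeast strain, which is defective in DNA damage repair or cell cycle control.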

[3] = NCI Yeast Anticancer Drug Screen. Data for the sgs1 mgt1 strain (AID 161);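 note: 0% = growth of cultures given vehicle only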; settings: S. cerevisiae sgs1 mgt1 strain, stronger effect = higher value; at 50.0 µM unless noted
How it was run: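 This yeast growth screen uses a strain with defined DNA-repair lesions; compound-treated growth is compared with vehicle-treated growth.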

[4] = NCI Yeast Anticancer Drug Screen. Data for the cln2 rad14 strain (AID 165);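 note: 0% = growth equal to vehicle treated cultures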; settings: S. cerevisiae cln2 rad14 strain, stronger effect = higher value; at 50.0 µM unless noted
How it was run: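 Growth inhibition, relative to vehicle-treated controls, is the read-out. The test organism is a yeast strain with defined genetic alterations, cln2 rad14.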

[5] = NCI Yeast Anticancer Drug Screen. Data for the bub3 strain (AID 167); settings: S. cerevisiae bub3 mutant strain, stronger effect = higher value; at 50.0 µM unless noted
How it was run: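 Readout: yeast growth inhibition, expressed relative to vehicle-only wells. The test organism is a mutant strain from a panel with lesions in DNA repair or checkpoint genes.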

[6] = NCI Yeast Anticancer Drug Screen. Data for the mlh1 rad18 strain (AID 175); settings: S. cerevisiae mlh1 rad18 strain growth inhibition, stronger effect = higher value; at 50.0 µM unless noted
How it was run: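 Cells of a genetically altered yeast strain, deficient in DNA damage repair, were treated with compound. Their growth was then compared with that of vehicle-treated cultures to give inhibition.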

Measured: growth inhibition

CCCCCCCCCC=O
inactive: [1] -2.05% | [2] 8% | [3] -11.5% | [4] 10.6% | [5] 23.7% | [6] 6.8%

CSc1nc2c([nH]1)c(=O)n(C)c(=S)n2C
inactive: [1] 4.95% | [2] 6.05% | [3] -0.85% | [4] 12.1% | [5] 0.4% | [6] -4.25%

C=C1C2CCC3(CCC4C5(C)CCCC4(C=[N+](CCO)C5)C3C2)C1O (stereo unspecified)
inactive: [1] -20.7% | [2] -22.5% | [3] -27.9% | [4] 14.1% | [5] -17.6% | [6] -28.6%

CC(C)CCOC(=O)C(O)c1ccccc1 (stereo unspecified)
inactive: [1] 15.6% | [2] 2.8% | [3] 0.4% | [4] -22.2% | [5] -25.7% | [6] 8.45%

COc1ccc(C(=O)c2ccc(Br)s2)cc1
inactive: [1] 5.9% | [2] -6.65% | [3] 12.8% | [4] -14.4% | [5] 13.8% | [6] 33%

CC(C)(O)C[N+](=O)[O-]
inactive: [1] 5.85% | [2] -1.8% | [3] 0.85% | [4] -7.7% | [5] 0% | [6] 3.05%

O=C1/C(=C/c2cccc(Br)c2)Cc2ccccc21
inactive: [1] 20.9% | [2] -7.9% | [3] 12.3% | [4] 18.1% | [5] -1.35% | [6] 15.8%

Cc1ccc(S(=O)(=O)N(C)c2ccc3c(c2)C(=O)c2ccccc2-3)cc1
inactive: [1] 20.6% | [2] 14.2% | [3] 37% | [4] -44.5% | [5] 56% | [6] 26.4%

CCCN(CCC)CC(O)c1ccc(Cl)c2ccccc12 (stereo unspecified)
inactive: [1] 1.85% | [2] -30.1% | [3] 21.1% | [4] -35.3% | [5] -17.9% | [6] -9.55%

O=C(NCCNC(=O)C(Br)(Br)Br)C(Br)(Br)Br
active: [1] 82.3% | [6] 72.8%
inactive: [2] 53.5% | [3] 58% | [4] 44.7% | [5] 69.5%

CCOC(=O)c1cnc(NN)[nH]c1=O
inactive: [1] -5.3% | [2] -4.9% | [3] -10.6% | [4] -46.4% | [5] -13.8% | [6] -4.65%

OCC12OCC(C=CC1O)O2 (stereo unspecified)
inactive: [1] -13.2% | [2] 17.1% | [3] -4.65% | [4] 1.2% | [5] -0.15% | [6] -8.5%

COc1cc2ccc3c4ccccc4cnc3c2cc1OC
inactive: [1] 8.1% | [2] 5.4% | [3] 0% | [4] 18.2% | [5] 13.7% | [6] 13.2%

O=C1Nc2cc(Br)ccc2C1=O
inactive: [1] 7.5% | [2] 23.1% | [3] 2% | [4] 11.8% | [5] 10.4% | [6] 15.2%

O=C1NC(=O)C2C3OC(C(Cl)C3Cl)C12 (stereo unspecified)
inactive: [1] 0.8% and 18.2% | [2] -19.5% and 11.5% | [3] -7.85% and 12.5% | [4] 20.4% and 42.7% | [5] -4.95% and 7.95% | [6] -7.85% and -1.25%

O=C(O)c1cc([N+](=O)[O-])cc([N+](=O)[O-])c1-c1ccccc1
inactive: [1] -10.4% | [2] -2.6% | [3] 6.2% | [4] -13.4% | [5] 44.6% | [6] -10%

CC(C)CCC(C)C1CCC2C3CCC4CC(=O)CC4(C)C3CCC12C (stereo unspecified)
inactive: [1] -13.5% | [2] 7.2% | [3] -20.1% | [4] -10.4% | [5] -11.6% | [6] 2.85%

C/C(CC(=O)Nc1cc(Cl)c(Cl)cc1Cl)=N\NS(=O)(=O)c1ccc(C)cc1
inactive: [1] -3.05% | [2] -6.8% | [3] 3.35% | [4] -53.9% | [5] -1.2% | [6] 2.75%

O=Cc1ccc(N2CCOCC2)cc1
inactive: [1] 9.2% | [2] -2.1% | [3] -11.2% | [4] -29.6% | [5] -18.9% | [6] 1.95%

O=C(OC1C2C=COC(OC3OC(CO)C(O)C(O)C3O)C2C2(CO)OC12)c1ccc(O)cc1 (stereo unspecified)
inactive: [1] -0.15% | [2] -6.45% | [3] 17.8% | [4] 18.6% | [5] 1.8% | [6] -11.6%

C=CCOc1cc2c(cc1C(CC)c1ccc(OCc3ccccc3)cc1)OCO2 (stereo unspecified)
inactive: [1] 31.9% | [2] 5.2% | [3] -2.85% | [4] 13.9% | [5] 0.9% | [6] -10.2%

C=C(C)c1ccc(C(C)C)cc1
inactive: [1] -38.5% | [2] -40.1% | [3] -24.6% | [4] 4.55% | [5] -13.6% | [6] -3.25%

CCOC(=O)C1(Cc2ccccc2)Cc2cc3c(cc2C1)CCC3
inactive: [1] -23.1% | [2] -50.5% | [3] -23.7% | [4] -3.5% | [5] 2.6% | [6] -2.5%

C=C(C)C(=O)O[C@H]1[C@H]2[C@H](OC(=O)[C@H]2C)[C@H](O)[C@@H](C)[C@@H]2C=CC(=O)[C@]21C
inactive: [1] 31.3% | [2] 30.5% | [3] 69.8% | [4] 47.2% | [5] 57.4% | [6] -31.1%

CC(CCCCCOC(=O)Nc1ccccc1)OC(=O)Nc1ccccc1 (stereo unspecified)
inactive: [1] 6.2% | [2] -12.3% | [3] -3.1% | [4] 0.75% | [5] 1.15% | [6] 2.6%

CCOC(Nc1cc(Cl)cc(Cl)c1)C(=O)c1ccccc1 (stereo unspecified)
inactive: [1] -1.9% | [2] -0.7% | [3] -9.8% | [4] -3.05% | [5] 4.05% | [6] -5.65%

CCOC(=O)C1=C(C(=O)c2ccc(OC)cc2)C(c2ccc([N+](=O)[O-])cc2)C(C(=O)c2ccc(OC)cc2)=C(C(=O)OCC)N1
inactive: [1] 11.1% | [2] 5.8% | [3] 0.1% | [4] 14.1% | [5] 4.95% | [6] -3.25%

CCC(C)(CC)c1ccc(C)cc1OC
inactive: [1] -4.9% | [2] 8.15% | [3] -7.1% | [4] 18.6% | [5] 24.6% | [6] 6.9%

COc1ccc(NC(Nc2ccc(OC)cc2)C(Cl)(Cl)Cl)cc1
inactive: [1] 15.1% | [2] 9.5% | [3] 13% | [4] -11.2% | [5] -4.55% | [6] -8.6%

CN(C)CC[N+]1=Nc2cccc3cccc(c23)N1
inactive: [1] -6.85% | [2] -8.6% | [3] -2.4% | [4] 1.55% | [5] -6.2% | [6] 3.9%

CCOC(=O)C(C)NC(=O)c1ccccc1 (stereo unspecified)
inactive: [1] 0.25% | [2] -8.5% | [3] -14.6% | [4] -52.2% | [5] 5.5% | [6] 0.75%

Cc1cc(C)c2ccc(Cl)nc2n1
inactive: [1] -6.75% | [2] 0.55% | [3] -7.35% | [4] 9.35% | [5] -4.35% | [6] 6.1%

CCC(C)(O)c1cn(-c2ccc(Cl)cc2)nn1 (stereo unspecified)
inactive: [1] -31.4% | [2] -32.9% | [3] -4.4% | [4] 16.4% | [5] -6.55% | [6] 0.25%

CN(C)c1ccc(C2NC(=S)NC3=C2CCCC3)cc1 (stereo unspecified)
inactive: [1] -15.1% | [2] -15.6% | [3] 5% | [4] -20.6% | [5] 22.8% | [6] 14.6%

CSC(=N)N
inactive: [1] -8.55% and -15.6% | [2] -18.2% and -17.4% | [3] -52.2% | [4] -46% | [5] 1.45% | [6] -2.95% and -29.8%

O=C(CNC(=O)C(CSC(c1ccccc1)c1ccccc1)NC(=O)C(CSC(c1ccccc1)(c1ccccc1)c1ccccc1)NC(=O)OCc1ccccc1)OC(c1ccccc1)c1ccccc1 (stereo unspecified)
inactive: [1] 4.15% | [2] 3.1% | [3] -6.25% | [4] -4.25% | [5] -1.85% | [6] 20.7%

COC(=O)C1CC2(CCC1=O)Cc1ccccc1C2=O (stereo unspecified)
inactive: [1] -15.5% | [2] -3.45% | [3] 28.5% | [4] 1.3% | [5] -4.25% | [6] -16.4%

CC1Cc2c(n[nH]c2CC2CC(=O)NC(=O)C2)C(C)C1 (stereo unspecified)
inactive: [1] 8.6% | [2] -2.35% | [3] 4% | [4] -15.7% | [5] 29.4% | [6] 17.8%

CN(/C(=N/C(=S)NCc1ccccc1)SCc1ccccc1)c1ccccc1
inactive: [1] 38% | [2] 29.6% | [3] 35.6% | [4] 9.45% | [5] 38.1% | [6] 58%

Cc1cc(C(c2ccccc2)n2c3ccccc3c3ccccc32)cc(C)c1O (stereo unspecified)
inactive: [1] 6.5% | [2] 11.3% | [3] 8.45% | [4] 0.25% | [5] -7.55% | [6] 16.4%

O=C(C/C(CCC(=O)N(Cc1ccccc1)Cc1ccccc1)=N/Nc1ccc([N+](=O)[O-])cc1[N+](=O)[O-])c1ccccc1
inactive: [1] 42.9% | [2] 29.9% | [3] 60% | [4] 41.6% | [5] 1.05% | [6] 61.8%
